ELG1 repair inh – inhibitors of ELG1-dependent DNA repair in HEK293T cells | HEK293T ELG1-luciferase reporter, luminescence, 16 h; DNA damage induced by 5-fluorouridine | Potency, µM (highest dose often 46.1 µM), actives largely listed as inhibitors | 2.3% of 330,000 active | AID 504467; also: nearly all actives have a fitted effect of over 55% in size
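Quantitative HTS, concentration-response format. 2,000 cells/well co-treated with 5-fluorouridine and compound, 16 hr in 5% CO2 at 37 °C; ONE-Glo luminescence read after 30 min.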
KB-V1 cytotox – KB-V1 MDR subline cytotoxicity; Potency, µM (highest dose often 46.1 µM), usual class: cytotoxic; KB-V1 MDR cells viability, CellTiter-Glo, 72 h; AID 1347076; 3.4% of 400,000 active; also: nearly all actives have a fitted effect of over 60% in size
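In this primary screen, KB-V1 cells overexpressing P-gp are incubated with library compounds (lowest to highest concentration) for 72 h at 37 degrees C before a luminescent ATP viability read.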
MCF10A rereplic – inducers of DNA re-replication in MCF 10A breast cells. MCF 10A DNA re-replication, Hoechst nuclear intensity, 48 h. Potency, µM (titrated, usually from 46.1 µM), usual class: activators. 2.9% of 350,000 active. AID 624296; also: nearly all actives have a fitted effect of over 50% in size
KB-3-1 cytotox – KB-3-1 parental cell cytotoxicity; KB-3-1 viability, CellTiter-Glo ATP luminescence, 72 h; Potency, µM (titrated, usually from 46.1 µM), usual class: cytotoxic; 1.4% of 400,000 active; AID 1347075; also: nearly all actives have a fitted effect of over 60% in size
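Multi-concentration cytotoxicity screen in KB-3-1 cells grown in DMEM lacking phenol red with 10% FBS. After 72 h at 37 °C with compound, ATP-dependent luminescence was recorded.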
SW480 rereplic – induces DNA re-replication in SW480 colon adenocarcinoma cells. SW480 DNA re-replication, Hoechst DNA content imaging, 48 h. Potency, µM (highest dose often 46.1 µM), usual class: activators. 1.8% of 340,000 active. AID 624297; also: nearly all actives have a fitted effect of over 55% in size
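Compounds, transferred as 23 nL by pin tool, were incubated with cells for 48 hr; DNA content per nucleus was then quantified by Hoechst staining and fluorescence plate imaging.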
Hits are given with their value; 0 = inactive; ? = inconclusive; - = not tested or not shown; ! = a repeat was not active; [ ] = remark or other dose. Only some compounds are listed: those with a hit (about 8.1% of all), similar ones and a draw of the others. Calls follow the shape of the dose curve; as a rule, active = well fitted curve in the direction sought with a large enough effect; inconclusive = small, poorly fitted or top-dose-only effect, or another doubt; inactive = no such curve, though single readings can be large; an effect the other way counts as inactive or inconclusive.

SMILES	ELG1 repair inh	KB-V1 cytotox	MCF10A rereplic	KB-3-1 cytotox	SW480 rereplic
O=S(=O)(Nc1cccc(-c2nc3cccnc3s2)c1)c1ccc2c(c1)CCCC2	0	0	?	0	0
O=C(NNc1c(F)c(F)cc(F)c1F)c1ccco1	0	0	0	0	0
CC(C)C[C@H](CO)N(Cc1ccccc1)S(=O)(=O)N(Cc1ccccc1)[C@@H](CO)CC(C)C	?	21µM!	?	?	0
COc1cc(/C=N\NC(=O)c2cccc(Cl)c2)ccc1Oc1ccc([N+](=O)[O-])cn1	?	?	?	0	21µM
O=C(O)c1cccc(NC(=S)NC(NC(=O)c2cccc([N+](=O)[O-])c2)C(Cl)(Cl)Cl)c1 (stereo not given)	0	0	0	0	0
CCN(CC)c1ccc2cc(S(=O)(=O)c3ccc(Cl)cc3)c(=O)oc2c1	0	0	?	0	18µM
COc1cc(/C=C/C(=O)c2ccc(NS(=O)(=O)c3ccc(C)cc3)cc2)cc(OC)c1O	10.3µM	0	18.4µM	?	?
Cn1c(=O)c([N+](=O)[O-])c(Cl)c2ccccc21	?	0	3.7µM	?	16µM
Cc1ccccc1NC(=S)Nc1cccc2cnccc12	?	?	0	0	0
Cc1cccc(C(=O)NNC2=C(C(=O)C(F)(F)F)CCC2)c1O	21µM	0	?	?	?
CCCC(=O)c1cc(F)c(N2CCN(C(=O)OCC)CC2)cc1C	0	?	0	0	0
COc1ccc(/C=N\Nc2ncc(F)c(N3CCOCC3)n2)cc1OC	18µM	0	0	0	0
CCOC(=O)C1=C(c2ccccc2)Nc2ncnn2C1c1ccc(C(=O)O)cc1 (stereo not given)	0	0	0	0	0
Cc1cccc(Nc2nnc(SC/C(O)=C(\C#N)c3nc4ccccc4[nH]3)s2)c1	0	0	16µM	?	0
CCn1cc(C(=O)NCc2ccc3c(c2)OCO3)c(=O)c2cc(S(=O)(=O)N(C)C)ccc21	16.4µM	?	0	0	0
O=C(NCc1ccc(F)cc1)c1ccc(CNc2c(N3CCOCC3)c(=O)c2=O)cc1	0	?	0	0	0
COC(=O)c1ccc(CNC(=O)c2cc(COc3cncc(Cl)c3)on2)cc1	20.6µM	0	0	0	0
COc1ccccc1C(=O)N1C(CC(=O)Nc2ccc(C)c(C)c2)C(=O)NC2CCCCC21 (stereo not given)	?	0	0	?	0
CC(=O)Nc1ccc(NC(=O)CC(c2ccccc2)c2ccccc2)cc1	0	0	0	0	0[9.22 µM]
CCOC(=O)c1c(N)sc(C(O)(C(F)(F)F)C(F)(F)F)c1-c1ccc(F)cc1	0	0	0[0.0737 µM]	0	18µM
CC(C)c1cccc(C(C)C)c1NS(=O)(=O)c1cccs1	-	0	-	0	-
O=C(Nc1sc2c(c1C(=O)O)CCCCC2)c1ccccc1F	0	0	0	11.6µM	0
CCc1ccc(CCC(=O)Nc2sc3c(c2C#N)CCCC3)o1	?	?	4.61µM	?	3.26µM
Cc1c(NS(=O)(=O)c2ccc(C(=O)NCc3ccc(F)cc3)cc2)c(=O)n(-c2ccccc2)n1C	0	0	0	0	?
Cc1ccc(/C=c2\sc3nc(-c4cccs4)nn3c2=O)o1	0	0	0	0	0
SMILES	ELG1 repair inh	KB-V1 cytotox	MCF10A rereplic	KB-3-1 cytotox	SW480 rereplic
COc1cccc(C2=CC(c3cccs3)n3nnnc3N2)c1 (stereo not given)	0	?	4.1µM	5.2µM	5.8µM
CCOc1ccc2[nH]c(=O)c(CN(Cc3ccc(F)cc3)C(=O)c3ccco3)cc2c1	?	15µM	?	16µM	?
Cc1nnc(SCC(=O)Nc2ccc([N+](=O)[O-])cc2)n1CC1CCCO1 (stereo not given)	0	0	0	0	23µM
COCCCNC(=O)C1CCCN(C(=O)c2cnn(-c3ccc(F)cc3)c2-n2cccc2)C1 (stereo not given)	-	0	-	0	-
CC(C)c1ccc(NC(=O)c2ccc(-c3ccnn3C)c3ccoc23)cc1	-	0	-	0	-
O=c1c(-c2ccccc2Cl)coc2c(CN3CCCCC3)c(O)ccc12	0	0	0	0	0
CNC(=S)Nc1cc(OC)c(NC(=O)c2ccco2)cc1OC	0	0	0	0	0
CN(C)c1ccc(C(=O)Nc2ccc(S(=O)(=O)NC3=NCCCCC3)cc2)cc1	0	0	0	?	0
CC(C)(C)CC(C)(C)c1ccc(O)c(CN2CCN(CCC#N)CC2)c1	0	?	18µM	0	?
COC(=O)[C@@H]1Cc2c([nH]c3ccccc23)C(C)(C)N1C(=O)CCl	?	?	18µM	?	6.5µM
CCCCCCC(=O)Cc1cc(OC)c(OC)cc1C=C(C(=O)OCC)C(=O)OCC	0	-	?	-	0
CC(C)CCNC(=O)C(=O)Nc1ccc2c(c1)N(S(=O)(=O)c1cccs1)CCC2	?	?	?	5.8µM	?
COc1ccc(-n2nnnc2S(=O)(=O)Cc2ccc(C(=O)O)cc2)cc1	?	0	16.4µM	0	7.31µM
O=C(O)CCCC(=O)Nc1nncs1	0	0	0	0	0
O=C(NC1=NCCS1)c1cccc(S(=O)(=O)N2CCc3ccccc32)c1	?	?	0[9.22 µM]	0	?
Cc1cc(CNC(=O)C2CCC(=O)N(Cc3ccccc3F)C2)on1 (stereo not given)	0	0	0	0	0
COc1ccc(C(=O)N/N=C/C(=O)c2ccccc2)cc1	?	0	0	0	0
COC(=O)[C@H](CC(C)C)N(Cc1ccccc1)S(=O)(=O)N(Cc1ccccc1)[C@@H](CC(C)C)C(=O)OC	0	?	?	?	0[9.22 µM]
CN(C(=O)CN1C(=O)NC(C)(c2cccc(Br)c2)C1=O)C1CCCCC1 (stereo not given)	0	23.1µM	0	0	0
CCc1ccccc1NC(=O)CN(C)C(=O)Cn1ncc(Cl)c(Cl)c1=O	?	?	5.8µM	?	6.51µM
CC1(C)CC(=O)c2c(O)c(-c3ccccc3)c(=O)n(-c3ccccc3)c2C1	0	13µM	0	0	0
CCc1ccc(C(=O)COC(=O)CNC(=O)CNS(=O)(=O)c2ccccc2)cc1	0	-	0	-	0
CCCOCCOC(=O)c1[nH]c2c(c1C)C(=O)CC(c1cc(OC)ccc1OC)C2 (stereo not given)	?	5.8µM	?	5.8µM	3.66µM
O=C(NCc1ccccc1)C1=C[C@H](C2CCCCC2)C[C@H](OCCCCO)O1	-	0	0	0	0
Cc1ccc(S(=O)(=O)N2[C@H](c3cccc(Cl)c3)CC(=O)[C@@H]3CN(S(=O)(=O)c4ccccc4C)[C@H](c4ccc(Cl)cc4)C[C@@H]32)cc1	-	0	-	3.7µM	-
SMILES	ELG1 repair inh	KB-V1 cytotox	MCF10A rereplic	KB-3-1 cytotox	SW480 rereplic
COc1ccc(C(=O)NCC(c2cccnc2)N2CCc3ccccc3C2)cc1 (stereo not given)	-	?	-	0	-
COc1ccc(-c2nc3ccc(Cl)cn3c2NC2CCCCC2)cc1SC1CCCCC1	0	0	16µM	?	0
CCC1=Nc2cc(C(=O)NC3CCC(C)CC3)ccc2Sc2ccc(C)cc21 (stereo not given)	-	4.1µM	-	4.6µM	-
CC1=C(C(=O)Nc2cc(Cl)ccc2C)C(c2ccccc2F)n2ncnc2N1 (stereo not given)	-	18µM	-	0	-
COc1cccc(C2=CC(c3ccc(OC)c(OC)c3OC)n3nnnc3N2)c1 (stereo not given)	?	0	0	0	0
O=C1C2CCCN2C(=O)N1CCCCN1CCN(c2cccc(Cl)c2)CC1 (stereo not given)	0	8.2µM	?	0	0
